Test results from ChEMBL document CHEMBL1961873, “Compounds: GSK PKIS; Assays: Nanosyn kinase panel” (2012).

Key:
[1] = molecular target: Calcium/calmodulin-dependent protein kinase type II subunit alpha (Homo sapiens) (UniProt Q9UQM7); settings: at 1 µM;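 note: reported value is a mean percent inhibition of CAMK2A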
[2] = molecular target: Calcium/calmodulin-dependent protein kinase type II subunit delta (Homo sapiens) (UniProt Q13557); settings: at 0.1 µM
[3] = molecular target: Calcium/calmodulin-dependent protein kinase type II subunit delta (Homo sapiens) (UniProt Q13557); settings: at 1 µM
[4] = molecular target: T1, Calcium/calmodulin-dependent protein kinase type IV (Homo sapiens) (UniProt Q16566); settings: at 0.1 µM
T1 sequence (whole entry): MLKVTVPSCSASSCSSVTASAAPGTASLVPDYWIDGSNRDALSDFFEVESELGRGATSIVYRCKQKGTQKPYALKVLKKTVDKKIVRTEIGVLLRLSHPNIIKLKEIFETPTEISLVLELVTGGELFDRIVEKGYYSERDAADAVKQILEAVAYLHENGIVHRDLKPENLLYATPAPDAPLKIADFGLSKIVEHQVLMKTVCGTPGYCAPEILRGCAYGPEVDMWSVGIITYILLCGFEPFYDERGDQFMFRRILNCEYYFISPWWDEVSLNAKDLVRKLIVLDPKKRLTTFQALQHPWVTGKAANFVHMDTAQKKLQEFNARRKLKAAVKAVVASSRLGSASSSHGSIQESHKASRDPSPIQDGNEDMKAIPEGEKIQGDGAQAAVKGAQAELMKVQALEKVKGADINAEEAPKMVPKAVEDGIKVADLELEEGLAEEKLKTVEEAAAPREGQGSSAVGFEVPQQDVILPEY

[5] = molecular target: T1, Calcium/calmodulin-dependent protein kinase type IV (Homo sapiens); settings: at 1 µM
[6] = molecular target: T2, Serine/threonine-protein kinase Chk1 (Homo sapiens) (UniProt O14757); settings: at 0.1 µM
T2 sequence (whole entry): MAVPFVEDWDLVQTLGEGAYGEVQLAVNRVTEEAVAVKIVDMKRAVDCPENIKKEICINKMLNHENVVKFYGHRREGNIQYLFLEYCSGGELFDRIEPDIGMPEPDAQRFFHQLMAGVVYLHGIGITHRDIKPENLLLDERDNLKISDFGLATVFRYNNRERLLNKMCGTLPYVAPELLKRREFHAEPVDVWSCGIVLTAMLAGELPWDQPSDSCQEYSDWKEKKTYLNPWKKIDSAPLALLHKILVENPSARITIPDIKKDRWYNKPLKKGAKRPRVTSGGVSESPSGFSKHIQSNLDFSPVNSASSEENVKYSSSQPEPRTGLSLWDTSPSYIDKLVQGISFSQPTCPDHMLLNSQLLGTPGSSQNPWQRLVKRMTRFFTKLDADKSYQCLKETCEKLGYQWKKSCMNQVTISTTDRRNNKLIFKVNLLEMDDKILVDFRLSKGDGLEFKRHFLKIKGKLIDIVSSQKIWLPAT

[7] = molecular target: T2, Serine/threonine-protein kinase Chk1 (Homo sapiens); settings: at 1 µM
[8] = molecular target: Serine/threonine-protein kinase Chk2 (Homo sapiens) (UniProt O96017); settings: at 0.1 µM
[9] = molecular target: Serine/threonine-protein kinase Chk2 (Homo sapiens) (UniProt O96017); settings: at 1 µM
[10] = molecular target: Death-associated protein kinase 1 (Homo sapiens) (UniProt P53355); settings: at 0.1 µM;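 note: reported figure is the mean inhibition of DAPK1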
Death-associated protein kinase 1 (Homo sapiens), sequence (P53355 whole entry, looked up): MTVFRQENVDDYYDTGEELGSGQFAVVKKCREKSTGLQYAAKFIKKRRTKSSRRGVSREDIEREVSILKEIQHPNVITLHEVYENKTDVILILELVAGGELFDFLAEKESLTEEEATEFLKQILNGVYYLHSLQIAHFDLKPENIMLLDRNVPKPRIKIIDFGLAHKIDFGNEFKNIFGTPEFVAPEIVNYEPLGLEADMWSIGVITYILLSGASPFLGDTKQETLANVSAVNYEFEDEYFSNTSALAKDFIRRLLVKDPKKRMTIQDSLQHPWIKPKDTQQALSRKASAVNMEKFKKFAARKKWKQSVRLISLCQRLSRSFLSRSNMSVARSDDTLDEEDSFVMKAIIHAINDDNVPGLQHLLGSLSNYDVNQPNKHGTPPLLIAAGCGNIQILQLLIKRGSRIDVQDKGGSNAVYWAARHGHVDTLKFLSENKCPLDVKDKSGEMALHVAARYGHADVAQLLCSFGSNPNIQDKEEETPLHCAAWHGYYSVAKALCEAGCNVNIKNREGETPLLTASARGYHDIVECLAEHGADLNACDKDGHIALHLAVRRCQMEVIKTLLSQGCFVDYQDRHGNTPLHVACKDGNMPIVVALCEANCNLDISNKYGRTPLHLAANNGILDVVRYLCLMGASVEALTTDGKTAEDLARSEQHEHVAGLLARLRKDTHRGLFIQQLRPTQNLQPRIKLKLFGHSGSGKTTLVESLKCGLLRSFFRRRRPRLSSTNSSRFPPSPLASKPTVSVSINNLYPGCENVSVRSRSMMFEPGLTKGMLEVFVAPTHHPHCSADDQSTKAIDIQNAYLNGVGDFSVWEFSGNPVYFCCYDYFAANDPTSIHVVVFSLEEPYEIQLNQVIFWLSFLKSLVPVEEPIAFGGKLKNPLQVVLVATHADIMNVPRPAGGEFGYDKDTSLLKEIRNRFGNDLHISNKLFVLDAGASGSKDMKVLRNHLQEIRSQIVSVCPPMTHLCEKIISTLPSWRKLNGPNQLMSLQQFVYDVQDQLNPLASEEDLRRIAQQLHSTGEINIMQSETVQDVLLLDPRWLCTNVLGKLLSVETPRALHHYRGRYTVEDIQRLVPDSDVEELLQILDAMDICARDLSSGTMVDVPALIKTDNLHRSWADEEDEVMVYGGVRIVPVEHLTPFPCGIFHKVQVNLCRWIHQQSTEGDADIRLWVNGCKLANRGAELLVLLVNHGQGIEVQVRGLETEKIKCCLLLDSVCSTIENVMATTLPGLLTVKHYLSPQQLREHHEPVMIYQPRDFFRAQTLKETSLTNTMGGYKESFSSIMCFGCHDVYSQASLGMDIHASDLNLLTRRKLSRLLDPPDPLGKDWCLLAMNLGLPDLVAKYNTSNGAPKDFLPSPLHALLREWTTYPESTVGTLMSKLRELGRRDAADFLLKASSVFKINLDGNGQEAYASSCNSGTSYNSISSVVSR

Serine/threonine-protein kinase Chk2 (Homo sapiens), sequence (O96017 whole entry): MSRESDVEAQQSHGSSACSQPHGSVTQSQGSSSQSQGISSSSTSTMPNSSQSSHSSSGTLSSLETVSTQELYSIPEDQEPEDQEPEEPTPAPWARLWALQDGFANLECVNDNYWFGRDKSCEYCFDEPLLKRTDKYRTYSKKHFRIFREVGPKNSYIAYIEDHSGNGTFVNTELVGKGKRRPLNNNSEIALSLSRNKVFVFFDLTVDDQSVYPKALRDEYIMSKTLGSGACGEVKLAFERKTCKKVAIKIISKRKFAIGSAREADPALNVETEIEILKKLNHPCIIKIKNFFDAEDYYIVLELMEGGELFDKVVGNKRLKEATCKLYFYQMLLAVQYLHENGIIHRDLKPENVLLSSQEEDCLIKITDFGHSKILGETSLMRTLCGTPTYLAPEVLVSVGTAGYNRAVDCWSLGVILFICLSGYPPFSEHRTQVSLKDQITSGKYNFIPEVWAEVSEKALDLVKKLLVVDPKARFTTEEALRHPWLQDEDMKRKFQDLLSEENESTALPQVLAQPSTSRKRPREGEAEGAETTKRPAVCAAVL
Calcium/calmodulin-dependent protein kinase type II subunit delta (Homo sapiens), sequence (Q13557 whole entry): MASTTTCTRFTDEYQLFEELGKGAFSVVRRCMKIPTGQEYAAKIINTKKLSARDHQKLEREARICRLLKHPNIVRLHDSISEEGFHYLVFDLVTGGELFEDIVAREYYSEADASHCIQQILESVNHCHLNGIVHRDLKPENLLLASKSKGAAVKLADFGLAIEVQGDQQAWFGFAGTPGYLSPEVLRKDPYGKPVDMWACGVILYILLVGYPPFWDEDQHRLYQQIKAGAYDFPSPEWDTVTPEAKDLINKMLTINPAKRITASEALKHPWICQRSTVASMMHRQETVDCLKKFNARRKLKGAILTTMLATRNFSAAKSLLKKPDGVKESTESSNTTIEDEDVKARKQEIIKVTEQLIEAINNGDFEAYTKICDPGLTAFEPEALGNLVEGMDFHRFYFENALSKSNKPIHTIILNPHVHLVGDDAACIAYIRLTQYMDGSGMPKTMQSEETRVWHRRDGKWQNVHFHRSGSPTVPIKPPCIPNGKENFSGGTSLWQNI
Calcium/calmodulin-dependent protein kinase type II subunit alpha (Homo sapiens), sequence (Q9UQM7 whole entry): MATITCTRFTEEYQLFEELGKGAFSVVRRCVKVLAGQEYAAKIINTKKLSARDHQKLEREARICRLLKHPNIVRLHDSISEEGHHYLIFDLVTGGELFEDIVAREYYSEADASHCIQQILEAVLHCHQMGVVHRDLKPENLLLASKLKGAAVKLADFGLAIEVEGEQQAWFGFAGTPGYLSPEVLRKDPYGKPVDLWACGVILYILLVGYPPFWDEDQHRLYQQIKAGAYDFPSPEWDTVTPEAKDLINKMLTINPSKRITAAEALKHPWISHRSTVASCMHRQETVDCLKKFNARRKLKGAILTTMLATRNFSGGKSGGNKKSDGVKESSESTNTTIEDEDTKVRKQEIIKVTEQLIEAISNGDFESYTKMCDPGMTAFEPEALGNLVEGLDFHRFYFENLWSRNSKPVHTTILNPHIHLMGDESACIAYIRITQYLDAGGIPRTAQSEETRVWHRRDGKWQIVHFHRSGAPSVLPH

| SMILES | inhibition [1] | inhibition [2] | inhibition [3] | inhibition [4] | inhibition [5] | inhibition [6] | inhibition [7] | inhibition [8] | inhibition [9] | inhibition [10] |
| --- | --- | --- | --- | --- | --- | --- | --- | --- | --- | --- |
| NS(=O)(=O)c1ccc(N/C=C2\C(=O)Nc3ccc4ncsc4c32)cc1 | 3.49% | 4.43% | 16.3% | -1.62% | -1.06% | 7.84% | 33% | 4.73% | 19.1% | 5.66% |
| NS(=O)(=O)c1ccc(-c2ccc3c(NC(=O)C4CC4)n[nH]c3c2)cc1 | 3.21% | 2.57% | 3.65% | 0.18% | 0.35% | 1.61% | 4.16% | 1.56% | 2.29% | 3.27% |
| CCn1c(-c2nonc2N)nc2c(C#CC(C)(C)O)nc(O[C@@H](CN)c3ccccc3)cc21 | 1.68% | -0.76% | 14.3% | -0.23% | 4.51% | -3.48% | 31.1% | 2.31% | 26.7% | -0.91% |
| COc1cccc(-n2ncc3c(N/N=C/c4ccncc4)ncnc32)c1 | 6.87% | 4.21% | 12.8% | -0.17% | -1.96% | 3.28% | 5.7% | 2.56% | 4.89% | 4.45% |
| NC(=O)c1sc(-n2cnc3cc(C(F)(F)F)ccc32)cc1OCc1ccccc1Br | -0.17% | 2.18% | 1.35% | 2.89% | 1.08% | -0.06% | 0.96% | 1.22% | 0.32% | 1.27% |
| COc1cc(C=NNc2ncnc3c2cnn3Cc2ccccc2)ccc1O | -4.25% | -4.62% | -0.47% | -2.48% | -3.98% | -2.18% | -3.22% | -3.42% | -3.47% | -3.06% |
| Cc1cc(-c2ccco2)cc(C)c1/C=C/c1cncc(-c2nn[nH]n2)c1 | -0.97% | -0.09% | 0.35% | 1.45% | 1.06% | -8.36% | -1.92% | -0.74% | -0.4% | 1.92% |
| CCn1c(-c2nonc2N)nc2c(C#CC(C)(C)O)ncc(OC[C@@H]3CCCN3)c21 | -2.05% | 0.64% | 0.35% | 0.16% | -0.65% | -1.63% | 2.95% | 0.37% | 1.08% | 1.35% |
| COc1cccc(COc2cc(-n3cnc4ccccc43)sc2C(N)=O)c1 | -0.42% | 0.07% | -0.84% | 2.92% | -0.29% | 2.18% | -2.21% | -0.72% | -0.59% | 1.92% |
| CCn1c(-c2nonc2N)nc2c(C#CCN)ncc(OCCCN)c21 | -1.33% | -4.81% | -4.58% | -6% | -5.56% | -3.81% | 0.26% | -1.17% | 0.23% | -2.99% |
| CCn1c(-c2nonc2N)nc2c(C#CC(C)(C)O)ncc(OCC3CCNCC3)c21 | 2.25% | 2.49% | 4.75% | -2.07% | -2.31% | -0.5% | 5.91% | 2.91% | 6.65% | 1.8% |
| Nc1nonc1-c1nc2cnccc2n1C1CCCCC1 | 0.68% | -1.42% | 4.05% | 1.07% | 1.19% | -0.67% | 1.88% | -2% | -1.47% | -1.34% |
| Fc1ccc(-c2ncn(C3CCNCC3)c2-c2ccnc(Oc3ccccc3)n2)cc1 | -2.16% | 1.37% | 2.5% | -1.82% | -2.43% | -1.72% | 0.04% | 1.16% | 1.46% | -0.62% |
| COc1cc2c(cc1Nc1nc(Nc3ccsc3C(N)=O)c3cc[nH]c3n1)N(C(=O)CN(C)C)CCC2 | -4.91% | 3.02% | 13% | 2.85% | 12.1% | -2.04% |  | 2.31% | 11.8% | 2.17% |
